Where “and” joins values, the source holds several entries; their conditions need not be identical. Equal values may be shown once. Calls of active or inactive are those of the source.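 How the source made its calls, unless noted: active means thallium flux through the channel raised or lowered by more than 3 SD from vehicle-only wells, actives on both sides; inactive means the rest.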
Legend:
[1] = liver-stage malaria parasite growth inhibition, primary screen, cell-based, HepG2, luciferase luminescence, HepG2 viability (AID 624349; in the data active means parasite load remaining mostly below about 12%, no sharp cut-off; inactive means mostly above about 10%;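 further: 100% = mean of DMSO negative control wells on the same plate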); conditions: P. berghei liver stage in HepG2, luciferase luminescence, concentration not given here; parasite load remaining: stronger effect = lower value; viability: measured here: HepG2 viability without parasites
[2] = Cy5 fluorescence interference with SSB-bound oligo, artefact control for HCV NS3 helicase inhibitor project, biochemical, NIH Clinical Collection, E. coli SSB (AID 743268; call rule not given here)
[3] = system: Hepatitis C virus NS3 helicase; experiment: HCV NS3 helicase inhibitors, primary screen, biochemical, fluorescence polarization, NIH Clinical Collection (AID 743270; call rule not given here); conditions: NS3 helicase binding to Cy5-dT15 DNA, stronger effect = higher value, concentration not given here
[4] = target: Single-stranded DNA-binding protein (Escherichia coli (strain K12)) (UniProt P0AGE0); experiment: E. coli SSB displacement from DNA, counter-screen for HCV NS3 helicase inhibitor project, biochemical, fluorescence polarization, NIH Clinical Collection (AID 743271; in the data active means inhibition above about 28%); conditions: stronger effect = higher value, concentration not given here
[5] = fluorescence interference in NS3h assay format, artefact control for HCV NS3 helicase inhibitor project, biochemical, NIH Clinical Collection (AID 743272; call rule not given here;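 further: HCV NS3 helicase with a Cy5 labelled single stranded DNA probe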); conditions: fluorescence interference counterscreen, stronger effect = lower value
[6] = target: 6-phosphogluconate dehydrogenase, decarboxylating (Homo sapiens) (UniProt P52209); experiment: 6PGD enzyme inhibitors, primary screen, biochemical, human, recombinant enzyme, NADPH absorbance (AID 1159550;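 active means at least 20% inhibition of 6-phosphogluconate dehydrogenase activity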); conditions: recombinant 6PGD, NADPH absorbance 341 nm; at 10 µM; stronger effect = higher value
[7] = modulation of C. elegans fzo-1 (AID 1259413; call rule not given here;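 further: fzo-1 mutant C. elegans worms in liquid wells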); conditions: C. elegans fzo-1 modulator screen, mean read-out; stronger effect = higher value
[8] = differential killing of epithelial or mesenchymal cells, primary screen, imaging, PC-3E GFP, TEM4-18 mCherry, co-culture (AID 1345086;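 active means compounds killing one labelled cell type while sparing the other, by normalised counts and ratio limits, not self-fluorescent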;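 on all read-outs here: cells exposed to compound for 72 h before imaging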;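 on red/green cell ratio (normalised): normalised mesenchymal count divided by normalised epithelial count so high means epithelial killing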); conditions: imaging cell counts, at 1 µM; for red/green cell ratio (normalised): actives lie on both sides, counts scaled to control wells, 1 = unselective
[9] = sensitizers of A549 cells to miR-34 induction, primary screen, imaging, A549 dox-inducible miR-34, nuclei and caspase counts (AID 1347080;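 active means compounds whose cell count with miR-34 switched on is under 0.7 times the count with it off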); conditions: A549 miR-34 inducible, Hoechst nuclei count, 48 h
[10] = viability rescue of complex I mutant cybrids, primary screen, cell-based, galactose medium, ATP luminescence (AID 1645843;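 active means z-score of at least 1.8 in each of two replicates, scored against plate mean and spread of sample wells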;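 further: positive z means more ATP and so rescue of galactose-driven cybrid death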); conditions: complex I mutant cybrid cells, 72 h, stronger effect = higher value
F380Y = experiment: modulators of BK channel variants, profiling panel, selectivity assay, cell-based, U2OS BacMam, thallium flux, beta subunits (AID 1259406); conditions: at 30 µM;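 further: initial slope of Thallos dye fluorescence rise after thallium is added; log ratio against the mean of 0.3% DMSO vehicle wells on the same plate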
F380Y/beta2Delta = experiment: as above; conditions: at 30 µM
[11] = target: Calcium-activated potassium channel subunit alpha-1 (Homo sapiens) + Leucine-rich repeat-containing protein 26 (Homo sapiens) (UniProt Q12791+Q2I0M4); experiment: as above; conditions: F380Y/Slo1WT/gamma1, at 30 µM
R275C = experiment: as above; conditions: at 30 µM
R275C/beta1 = experiment: as above; conditions: at 30 µM
R275C/beta2Delta = experiment: as above; conditions: at 30 µM
[12] = survival rescue of mitochondrial mutant cells in low glucose, primary screen, MELAS cybrids, Rieske KO mouse fibroblasts, CellTiter-Glo (AID 1508586;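 active means mean z-score across replicates of 1.96 or higher in either the MELAS or the Rieske mutant cell line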;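 further: z relative to plate mean and SD of compound and empty wells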)
[13] = target: NAD(+) hydrolase SARM1 (Homo sapiens) (UniProt Q6SZW1); experiment: SARM1 TIR NADase inhibitors, cell lysate, NAD-Glo luminescence (AID 1508614;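 active means compound whose remaining NAD level is above about 45 nM, limit read from the data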); conditions: SAM-TIR HEK293T lysate NADase, at 1 µM, stronger effect = higher value
[14] = target: Mitogen-activated protein kinase 7 (Homo sapiens) (UniProt Q13164); experiment: ERK5 transactivation activators in reporter cells, primary screen, cell-based, HTS (AID 1508626;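 active means luciferase signal above three times the same-plate solvent-only control wells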;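 further: luciferase driven by Gal4-ERK5 fusion binding five Gal4 sites before minimal TATA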); conditions: HeLa Gal4-ERK5 transactivation, 18 h, at 5 µM, stronger effect = higher value
[15] = measured here: epithelial PC-3E GFP cell survival
[16] = measured here: mesenchymal TEM4-18 mCherry cell survival
[17] = stronger effect = lower value, cell number ratio, induced over uninduced
[18] = measured here: relative caspase fold change +Dox/-Dox
[19] = measured here: total cells with miR-34 induction, stronger effect = lower value
[20] = measured here: total cells without miR-34 induction
[21] = MELAS cybrid survival, CellTiter-Glo 48 h, stronger effect = higher value
[22] = Rieske KO mouse fibroblast survival, CellTiter-Glo 72 h

6-phosphogluconate dehydrogenase, decarboxylating (Homo sapiens), sequence (P52209 whole entry, looked up): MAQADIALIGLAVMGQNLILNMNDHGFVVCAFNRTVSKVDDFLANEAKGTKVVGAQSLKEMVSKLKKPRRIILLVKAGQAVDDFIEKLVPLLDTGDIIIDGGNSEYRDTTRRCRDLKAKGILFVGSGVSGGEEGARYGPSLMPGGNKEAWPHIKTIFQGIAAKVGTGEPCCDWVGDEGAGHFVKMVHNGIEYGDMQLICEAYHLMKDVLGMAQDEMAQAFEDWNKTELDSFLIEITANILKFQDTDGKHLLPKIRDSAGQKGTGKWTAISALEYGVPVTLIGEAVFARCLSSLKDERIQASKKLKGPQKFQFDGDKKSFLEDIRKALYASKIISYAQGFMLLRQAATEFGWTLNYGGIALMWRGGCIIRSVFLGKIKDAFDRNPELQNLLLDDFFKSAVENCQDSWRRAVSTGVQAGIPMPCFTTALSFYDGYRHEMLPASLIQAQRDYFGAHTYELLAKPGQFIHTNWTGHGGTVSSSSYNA
NAD(+) hydrolase SARM1 (Homo sapiens), sequence (Q6SZW1 whole entry, looked up, the tested form may be a part): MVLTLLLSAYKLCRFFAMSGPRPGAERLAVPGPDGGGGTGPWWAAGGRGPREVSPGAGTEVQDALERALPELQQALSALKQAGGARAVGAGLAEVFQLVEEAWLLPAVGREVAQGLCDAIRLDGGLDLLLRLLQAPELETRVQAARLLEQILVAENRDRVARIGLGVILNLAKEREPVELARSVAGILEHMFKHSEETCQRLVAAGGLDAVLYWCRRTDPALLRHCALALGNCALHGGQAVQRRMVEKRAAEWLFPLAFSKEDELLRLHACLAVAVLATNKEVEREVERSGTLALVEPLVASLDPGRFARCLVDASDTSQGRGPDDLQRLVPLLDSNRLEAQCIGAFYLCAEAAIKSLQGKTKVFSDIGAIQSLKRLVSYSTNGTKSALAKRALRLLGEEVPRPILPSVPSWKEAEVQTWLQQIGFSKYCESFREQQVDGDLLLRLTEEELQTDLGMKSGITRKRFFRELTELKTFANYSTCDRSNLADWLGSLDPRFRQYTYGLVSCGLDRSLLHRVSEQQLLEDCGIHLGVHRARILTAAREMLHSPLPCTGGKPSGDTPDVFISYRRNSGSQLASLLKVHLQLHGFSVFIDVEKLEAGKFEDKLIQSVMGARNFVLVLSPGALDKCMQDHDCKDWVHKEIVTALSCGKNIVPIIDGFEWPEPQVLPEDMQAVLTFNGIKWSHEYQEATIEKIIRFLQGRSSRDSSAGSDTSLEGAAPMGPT
Mitogen-activated protein kinase 7 (Homo sapiens), sequence (Q13164 whole entry, looked up, the tested form may be a part): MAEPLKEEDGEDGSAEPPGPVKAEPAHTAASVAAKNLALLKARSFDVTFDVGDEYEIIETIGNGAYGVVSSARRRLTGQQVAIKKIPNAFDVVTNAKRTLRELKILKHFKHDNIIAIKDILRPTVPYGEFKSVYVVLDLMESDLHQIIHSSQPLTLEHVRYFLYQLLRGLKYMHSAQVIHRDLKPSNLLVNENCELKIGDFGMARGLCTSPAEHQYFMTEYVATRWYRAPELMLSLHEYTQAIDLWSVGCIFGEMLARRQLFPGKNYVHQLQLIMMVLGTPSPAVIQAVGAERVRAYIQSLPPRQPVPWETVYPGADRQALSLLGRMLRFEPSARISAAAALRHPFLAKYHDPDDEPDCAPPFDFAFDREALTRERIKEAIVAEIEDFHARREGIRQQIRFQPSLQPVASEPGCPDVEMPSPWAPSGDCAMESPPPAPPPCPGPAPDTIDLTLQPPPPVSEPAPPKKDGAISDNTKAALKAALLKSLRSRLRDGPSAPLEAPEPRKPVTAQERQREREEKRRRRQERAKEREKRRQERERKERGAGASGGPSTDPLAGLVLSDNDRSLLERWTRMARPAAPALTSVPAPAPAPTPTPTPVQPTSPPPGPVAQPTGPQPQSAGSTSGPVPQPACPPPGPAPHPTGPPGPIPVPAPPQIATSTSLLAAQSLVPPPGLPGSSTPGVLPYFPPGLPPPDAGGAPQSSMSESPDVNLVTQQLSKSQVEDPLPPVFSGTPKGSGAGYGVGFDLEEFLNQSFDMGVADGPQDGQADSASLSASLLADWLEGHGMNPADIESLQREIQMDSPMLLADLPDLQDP
Calcium-activated potassium channel subunit alpha-1 (Homo sapiens) + Leucine-rich repeat-containing protein 26 (Homo sapiens), sequence (Q2I0M4 whole entry, looked up, one chain of several): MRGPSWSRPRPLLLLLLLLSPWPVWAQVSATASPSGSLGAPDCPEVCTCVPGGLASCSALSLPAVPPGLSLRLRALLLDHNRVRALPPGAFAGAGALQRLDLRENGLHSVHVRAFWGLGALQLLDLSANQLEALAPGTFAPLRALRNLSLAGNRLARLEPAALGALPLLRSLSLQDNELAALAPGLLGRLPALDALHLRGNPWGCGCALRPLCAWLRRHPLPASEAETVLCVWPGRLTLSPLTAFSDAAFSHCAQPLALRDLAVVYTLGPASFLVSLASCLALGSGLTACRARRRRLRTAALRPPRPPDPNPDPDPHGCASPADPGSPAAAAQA

O=[N+]([O-])c1cccc2cn[nH]c12
0.865 and 1.54 and 0.678: fold change [9, 18]
9850 and 10100 and 9080: cell count [9, 20]
68.7%: viability [1]
1.44: normalised cell number [8, 15]
10200 and 8750 and 8260: cell count [9, 19]
1.13: normalised cell number [8, 16]
inactive: parasite load remaining [1] 55.2% | fluorescence ratio [2] 0.99 | inhibition [3] 1.53% | inhibition [4] -2.76% | fluorescence ratio [5] 0.97 | inhibition [6] -14.4% | mean signal [7] 242 | red/green cell ratio (normalised) [8] 0.79 | fold change [9, 17] 1.03 and 0.867 and 0.91 | z-score [10] 0.295 and 0.3 and -0.14 | log fold change Tl+ flux (F380Y) 0.0311 | log fold change Tl+ flux (F380Y/beta2Delta) -0.000818 | log fold change Tl+ flux [11] 0.0381 | log fold change Tl+ flux (R275C) -0.025 | log fold change Tl+ flux (R275C/beta1) -0.0288 | log fold change Tl+ flux (R275C/beta2Delta) 0.0285

COc1ccc2c(c1)CC[C@@H]1[C@@H]2CC[C@]2(C)[C@@H](O)[C@H](O)C[C@@H]12
inactive: inhibition [6] 5.45%

CC1=C(/C=C/C(C)=C/C=C/C(C)=C\C(=O)O)C(C)(C)CCC1
1.18: normalised cell number [8, 16]
0.91: normalised cell number [8, 15]
-0.281: z-score [12, 22]
inactive: fluorescence ratio [2] 1.01 | inhibition [3] 0.45% | inhibition [4] -1.24% | fluorescence ratio [5] 0.99 | inhibition [6] 16.8% | mean signal [7] 236 | red/green cell ratio (normalised) [8] 1.29 | z-score [12, 21] -0.17 | remaining NAD [13] 10 nM | luciferase signal [14] 48 AU | z-score [10] 1.53 and -0.905 | log fold change Tl+ flux (F380Y) -0.00963 | log fold change Tl+ flux (F380Y/beta2Delta) 0.000191 | log fold change Tl+ flux (R275C) -0.0306 | log fold change Tl+ flux (R275C/beta1) -0.0172 | log fold change Tl+ flux (R275C/beta2Delta) 0.0302
active: log fold change Tl+ flux [11] -0.0907

CCCCC(CC)COC(=O)COc1cc(Cl)c(Cl)cc1Cl (stereo not given)
inactive: inhibition [6] 4.06%

CC(CCC(=O)O)C1CCC2C3CCC4CCCCC4(C)C3CCC12C (stereo not given)
inactive: inhibition [6] 14%

Cc1cc(=O)c2c(O)c(C)c(O)cc2o1
inactive: inhibition [6] 15%

C[N+]1(C)CCCC(OC(=O)C(O)(c2ccccc2)c2ccccc2)C1 (stereo not given)
0.26: z-score [12, 22]
1.31: normalised cell number [8, 15]
10800 and 10200 and 12500: cell count [9, 20]
0.965 and 1.32 and 4.07: fold change [9, 18]
10300 and 8730 and 11200: cell count [9, 19]
1.37: normalised cell number [8, 16]
inactive: fluorescence ratio [2] 1.02 | inhibition [3] -3.18% | inhibition [4] -3.53% | fluorescence ratio [5] 0.96 | inhibition [6] -19.7% | mean signal [7] 266 | red/green cell ratio (normalised) [8] 1.05 | fold change [9, 17] 0.951 and 0.851 and 0.901 | z-score [12, 21] 0.378 | remaining NAD [13] 10 nM | luciferase signal [14] 36 AU | z-score [10] 0.49 | log fold change Tl+ flux (F380Y) 0.00904 | log fold change Tl+ flux (F380Y/beta2Delta) -0.0376 | log fold change Tl+ flux [11] -0.0154 | log fold change Tl+ flux (R275C) 0.00512 | log fold change Tl+ flux (R275C/beta1) 0.0318 | log fold change Tl+ flux (R275C/beta2Delta) -0.0151

CC(C(=O)O)c1ccc(-c2ccccc2)c(F)c1 (stereo not given)
1.07: normalised cell number [8, 15]
1.18: normalised cell number [8, 16]
inactive: fluorescence ratio [2] 0.95 and 0.99 | inhibition [3] -2.77% and -3.18% | inhibition [4] 6.83% and 0.29% | fluorescence ratio [5] 0.9 and 0.98 | inhibition [6] 19% | mean signal [7] 239 | red/green cell ratio (normalised) [8] 1.1 | z-score [12, 21] -0.289 and 0.565 and 0.434 | remaining NAD [13] 10 nM | luciferase signal [14] 40 AU | log fold change Tl+ flux (F380Y) 0.0247 | log fold change Tl+ flux (F380Y/beta2Delta) -0.00435 | log fold change Tl+ flux [11] 0.0464 | log fold change Tl+ flux (R275C) -0.0123 | log fold change Tl+ flux (R275C/beta1) 0.0432 | log fold change Tl+ flux (R275C/beta2Delta) 0.0621
1.18 and -0.0179 and 1.37: z-score [12, 22]

Cc1cccc(C)c1NC(=O)C1CCCCN1C (stereo not given)
1.53 and 0.775 and 2.13: fold change [9, 18]
8050 and 8030 and 11600: cell count [9, 19]
8240 and 8660 and 13200: cell count [9, 20]
1.44: normalised cell number [8, 16]
inactive: parasite load remaining [1] 174% and 77.7% and 69.1% | fluorescence ratio [2] 0.96 | inhibition [3] -2.84% | inhibition [4] 1.97% | fluorescence ratio [5] 0.95 | inhibition [6] 10.7% | mean signal [7] 253 | red/green cell ratio (normalised) [8] 1.21 | fold change [9, 17] 0.977 and 0.928 and 0.875 | z-score [12, 21] -0.27 and -0.937 | remaining NAD [13] 10 nM | luciferase signal [14] 68 AU | z-score [10] 0.56 | log fold change Tl+ flux (F380Y) 0.0251 | log fold change Tl+ flux (F380Y/beta2Delta) 0.00729 | log fold change Tl+ flux [11] 0.0131 | log fold change Tl+ flux (R275C) -0.0395 | log fold change Tl+ flux (R275C/beta1) -0.0108 | log fold change Tl+ flux (R275C/beta2Delta) 0.00999
-0.166 and -1.35: z-score [12, 22]
1.19: normalised cell number [8, 15]
85.7% and 198% and 72.6%: viability [1]

CC1(C)C(=O)[C@H]2C[C@]3(O)C4=CC(=O)O[C@@H](c5ccoc5)[C@@]4(C)CCC3[C@](C)(C2=O)[C@H]1CC(=O)O (stereo not given in full)
inactive: inhibition [6] -7.25%

CNCCC(Oc1ccc(C(F)(F)F)cc1)c1ccccc1 (stereo not given)
active: log fold change Tl+ flux (F380Y) 0.129 | log fold change Tl+ flux (F380Y/beta2Delta) 0.189 | log fold change Tl+ flux (R275C/beta1) 0.297
1.15: normalised cell number [8, 16]
1.16: normalised cell number [8, 15]
-2.64 and 0.201 and 0.197: z-score [12, 22]
inactive: fluorescence ratio [2] 1.04 | inhibition [3] -2.27% | inhibition [4] -2.76% | fluorescence ratio [5] 1.03 | inhibition [6] 19% | mean signal [7] 190 | red/green cell ratio (normalised) [8] 1 | z-score [12, 21] 1.26 and -0.395 and -0.285 | remaining NAD [13] 10 nM | log fold change Tl+ flux [11] 0.0464 | log fold change Tl+ flux (R275C) -0.0214 | log fold change Tl+ flux (R275C/beta2Delta) 0.0608

CC(C)/C(O)=C1/C(=O)O[C@@H](c2ccoc2)[C@]2(C)C(O)[C@@H](O)[C@@]34OC5(C)OC67CC(C)(C(O)[C@]6(O)[C@@H](O)[C@]3(O5)C12)[C@H](CC(=O)O)[C@]74C (stereo not given in full)
inactive: inhibition [6] 16.8%
